# Test results from PMC12820563, “FoxP3 forms a head-to-head dimer in vivo and stabilizes its multimerization on adjacent microsatellites”.
# Over roughly 16,000 sequences, “rpm ratio (pull-down/input)” has its median near 0.5; the highest 2% begin near 5.5. The full list was thinned out, with the highest values kept by preference.
# Target: T1, MBP-FoxP3dN (Mus musculus, UniProt Q99JB6 188-423)
# T1 sequence: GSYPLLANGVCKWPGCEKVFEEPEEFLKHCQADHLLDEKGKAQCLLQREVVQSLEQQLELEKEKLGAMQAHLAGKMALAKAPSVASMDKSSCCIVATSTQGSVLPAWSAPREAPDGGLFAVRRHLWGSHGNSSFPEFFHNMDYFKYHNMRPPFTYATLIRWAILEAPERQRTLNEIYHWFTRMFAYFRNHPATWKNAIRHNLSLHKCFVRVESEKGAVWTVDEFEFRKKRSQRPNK
# Assay: PD-seq (MBP pull-down with sequencing); 20 mM Tris-HCl pH 7.5, 100 mM NaCl, 1.5 mM MgCl2, 0.4 uM protein, 0.1 uM dsDNA library, 30 min, room temperature, amylose pull-down; high values mean tight binding
# Details: protein: recombinant; tags: His6-MBP; chain copies: 2; dsDNA, one strand shown
# In short: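 Binding is given as reads-per-million enrichment, pull-down over input, with replicates pooled. The bait was an N-terminus-lacking mouse FoxP3 or FoxP1 fragment with a His6-MBP tag, expressed in E. coli and used at 0.4 µM with 0.1 µM Klenow-filled degenerate double-stranded DNA library for 30 min at room temperature in Tris pH 7.5 buffer with NaCl and MgCl2. Amylose resin pull-down with three washes was followed by proteinase K release, PCR barcoding and Illumina sequencing.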
row,Sequence,binding signal
1,GATGATTGTTCTCCCAGCTGATGAATTCTGTATCTCGAGTAAACAAATTTTCCTAATCTTTCTGTTCAAGCGCCATCTAC,4.93 RPM ratio (pull-down/input)
2,GATGATTGTTCTCCCAGCTGATGAATTCTTCGATTCGAGTAAACAAATTTTCCTAATCTTTCTGTTCAAGCGCCATCTAC,0.253 RPM ratio (pull-down/input)
3,GATGATTGTTCTCCCAGCTGATGAATTATTAGCTTCGAGTAAACAAATTTTCCTAATCTTTCTGTTCAAGCGCCATCTAC,0.671 RPM ratio (pull-down/input)
4,GATGATTGTTCTCCCAGCTGATGAATTTCTATACTCGAGTAAACAAATTTTCCTAATCTTTCTGTTCAAGCGCCATCTAC,0.435 RPM ratio (pull-down/input)
5,GATGATTGTTCTCCCAGCTGATGAATTGTTTACATCGAGTAAACAAATTTTCCTAATCTTTCTGTTCAAGCGCCATCTAC,8.09 RPM ratio (pull-down/input)
6,GATGATTGTTCTCCCAGCTGATGAATTCGTATCGTCGAGTAAACAAATTTTCCTAATCTTTCTGTTCAAGCGCCATCTAC,1.53 RPM ratio (pull-down/input)
7,GATGATTGTTCTCCCAGCTGATGAATTACTATTATCGAGTAAACAAATTTTCCTAATCTTTCTGTTCAAGCGCCATCTAC,0.758 RPM ratio (pull-down/input)
8,GATGATTGTTCTCCCAGCTGATGAATTAACTTAGTCGAGTAAACAAATTTTCCTAATCTTTCTGTTCAAGCGCCATCTAC,0.295 RPM ratio (pull-down/input)
9,GATGATTGTTCTCCCAGCTGATGAATTGGCCCGGTCGAGTAAACAAATTTTCCTAATCTTTCTGTTCAAGCGCCATCTAC,0.201 RPM ratio (pull-down/input)
10,GATGATTGTTCTCCCAGCTGATGAATTTTGTGATTCGAGTAAACAAATTTTCCTAATCTTTCTGTTCAAGCGCCATCTAC,5.26 RPM ratio (pull-down/input)
11,GATGATTGTTCTCCCAGCTGATGAATTGACTCTCTCGAGTAAACAAATTTTCCTAATCTTTCTGTTCAAGCGCCATCTAC,0.425 RPM ratio (pull-down/input)
12,GATGATTGTTCTCCCAGCTGATGAATTTTATTACTCGAGTAAACAAATTTTCCTAATCTTTCTGTTCAAGCGCCATCTAC,1.04 RPM ratio (pull-down/input)
13,GATGATTGTTCTCCCAGCTGATGAATTGTTTATATCGAGTAAACAAATTTTCCTAATCTTTCTGTTCAAGCGCCATCTAC,5.7 RPM ratio (pull-down/input)
14,GATGATTGTTCTCCCAGCTGATGAATTCCGCATTTCGAGTAAACAAATTTTCCTAATCTTTCTGTTCAAGCGCCATCTAC,6.33 RPM ratio (pull-down/input)
15,GATGATTGTTCTCCCAGCTGATGAATTCGCCAACTCGAGTAAACAAATTTTCCTAATCTTTCTGTTCAAGCGCCATCTAC,0.292 RPM ratio (pull-down/input)
16,GATGATTGTTCTCCCAGCTGATGAATTTTTAGGATCGAGTAAACAAATTTTCCTAATCTTTCTGTTCAAGCGCCATCTAC,0.222 RPM ratio (pull-down/input)
17,GATGATTGTTCTCCCAGCTGATGAATTGACACATTCGAGTAAACAAATTTTCCTAATCTTTCTGTTCAAGCGCCATCTAC,0.772 RPM ratio (pull-down/input)

row,Sequence,binding signal
1,GATGATTGTTCTCCCAGCTGATGAATTGTATAACTCGAGTAAACAAATTTTCCTAATCTTTCTGTTCAAGCGCCATCTAC,0.812 RPM ratio (pull-down/input)
2,GATGATTGTTCTCCCAGCTGATGAATTTCGTGCATCGAGTAAACAAATTTTCCTAATCTTTCTGTTCAAGCGCCATCTAC,1.22 RPM ratio (pull-down/input)
3,GATGATTGTTCTCCCAGCTGATGAATTCCCATTTTCGAGTAAACAAATTTTCCTAATCTTTCTGTTCAAGCGCCATCTAC,0.336 RPM ratio (pull-down/input)
4,GATGATTGTTCTCCCAGCTGATGAATTCCCCGCATCGAGTAAACAAATTTTCCTAATCTTTCTGTTCAAGCGCCATCTAC,0.735 RPM ratio (pull-down/input)
5,GATGATTGTTCTCCCAGCTGATGAATTGTGCGTGTCGAGTAAACAAATTTTCCTAATCTTTCTGTTCAAGCGCCATCTAC,6.18 RPM ratio (pull-down/input)
6,GATGATTGTTCTCCCAGCTGATGAATTTGCTTACTCGAGTAAACAAATTTTCCTAATCTTTCTGTTCAAGCGCCATCTAC,6.78 RPM ratio (pull-down/input)
7,GATGATTGTTCTCCCAGCTGATGAATTCCTATCGTCGAGTAAACAAATTTTCCTAATCTTTCTGTTCAAGCGCCATCTAC,0.382 RPM ratio (pull-down/input)
8,GATGATTGTTCTCCCAGCTGATGAATTTGTATGTTCGAGTAAACAAATTTTCCTAATCTTTCTGTTCAAGCGCCATCTAC,6.63 RPM ratio (pull-down/input)
9,GATGATTGTTCTCCCAGCTGATGAATTGAGTATATCGAGTAAACAAATTTTCCTAATCTTTCTGTTCAAGCGCCATCTAC,1.7 RPM ratio (pull-down/input)
10,GATGATTGTTCTCCCAGCTGATGAATTCGCATGATCGAGTAAACAAATTTTCCTAATCTTTCTGTTCAAGCGCCATCTAC,0.877 RPM ratio (pull-down/input)
11,GATGATTGTTCTCCCAGCTGATGAATTTGGCGGCTCGAGTAAACAAATTTTCCTAATCTTTCTGTTCAAGCGCCATCTAC,0.668 RPM ratio (pull-down/input)
12,GATGATTGTTCTCCCAGCTGATGAATTTGTGCGTTCGAGTAAACAAATTTTCCTAATCTTTCTGTTCAAGCGCCATCTAC,3.7 RPM ratio (pull-down/input)
13,GATGATTGTTCTCCCAGCTGATGAATTGTAACCGTCGAGTAAACAAATTTTCCTAATCTTTCTGTTCAAGCGCCATCTAC,0.518 RPM ratio (pull-down/input)
14,GATGATTGTTCTCCCAGCTGATGAATTGCTAAAATCGAGTAAACAAATTTTCCTAATCTTTCTGTTCAAGCGCCATCTAC,0.394 RPM ratio (pull-down/input)
15,GATGATTGTTCTCCCAGCTGATGAATTCGTGCAATCGAGTAAACAAATTTTCCTAATCTTTCTGTTCAAGCGCCATCTAC,3.15 RPM ratio (pull-down/input)
16,GATGATTGTTCTCCCAGCTGATGAATTCAATTGCTCGAGTAAACAAATTTTCCTAATCTTTCTGTTCAAGCGCCATCTAC,2.31 RPM ratio (pull-down/input)
17,GATGATTGTTCTCCCAGCTGATGAATTTTATGTATCGAGTAAACAAATTTTCCTAATCTTTCTGTTCAAGCGCCATCTAC,3.53 RPM ratio (pull-down/input)
